Experimental findings from article PMC4336329 (PLoS ONE, 2015) are described below.

Screen size: about 310,000 compounds; about 14,000 (4.5%) showed an effect of 50% or more. The effect is printed as a negative number. This is one part of a sample in which strong results are shown more often than they occur.
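Also: peak tail current of the secondary pulse compared with the same well before compound.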

The assay deals with human ether-à-go-go-related gene (hERG) potassium channel (human, UniProt Q12809). Nature of the assay: primary screen, population patch clamp on CHO cells stably expressing hERG; higher = less effect of the substance.
Chain of human ether-à-go-go-related gene (hERG) potassium channel (Q12809 whole entry, looked up): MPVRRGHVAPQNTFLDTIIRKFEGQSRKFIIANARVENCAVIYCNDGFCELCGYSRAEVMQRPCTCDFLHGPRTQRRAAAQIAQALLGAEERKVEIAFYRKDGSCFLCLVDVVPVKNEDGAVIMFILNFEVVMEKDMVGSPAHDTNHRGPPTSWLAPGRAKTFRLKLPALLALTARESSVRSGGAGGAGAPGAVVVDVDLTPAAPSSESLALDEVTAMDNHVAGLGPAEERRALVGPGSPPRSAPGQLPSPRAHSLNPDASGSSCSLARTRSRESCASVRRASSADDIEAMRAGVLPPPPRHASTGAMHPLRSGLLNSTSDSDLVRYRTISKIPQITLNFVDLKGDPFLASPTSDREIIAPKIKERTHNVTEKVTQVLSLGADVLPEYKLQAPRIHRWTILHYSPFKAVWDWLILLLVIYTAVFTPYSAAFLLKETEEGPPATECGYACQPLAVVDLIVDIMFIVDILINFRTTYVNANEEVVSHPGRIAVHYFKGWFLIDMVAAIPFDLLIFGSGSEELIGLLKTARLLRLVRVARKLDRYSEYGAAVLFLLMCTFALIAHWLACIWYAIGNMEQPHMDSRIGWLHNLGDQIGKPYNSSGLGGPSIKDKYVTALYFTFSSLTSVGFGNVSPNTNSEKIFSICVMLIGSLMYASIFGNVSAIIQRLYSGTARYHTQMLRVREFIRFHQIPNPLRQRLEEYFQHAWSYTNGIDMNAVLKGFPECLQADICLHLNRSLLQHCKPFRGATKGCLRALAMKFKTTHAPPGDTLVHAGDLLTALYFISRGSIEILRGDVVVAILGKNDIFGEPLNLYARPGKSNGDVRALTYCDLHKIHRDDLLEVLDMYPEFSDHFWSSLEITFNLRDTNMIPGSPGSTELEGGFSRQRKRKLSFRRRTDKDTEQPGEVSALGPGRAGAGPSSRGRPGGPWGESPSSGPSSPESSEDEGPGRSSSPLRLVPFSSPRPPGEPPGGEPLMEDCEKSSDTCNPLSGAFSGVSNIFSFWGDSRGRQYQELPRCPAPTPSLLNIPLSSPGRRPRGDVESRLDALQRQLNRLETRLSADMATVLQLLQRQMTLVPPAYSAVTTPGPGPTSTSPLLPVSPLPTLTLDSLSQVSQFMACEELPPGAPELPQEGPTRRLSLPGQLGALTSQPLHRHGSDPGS
Regarding `CCCn1c(C)cc(C(=O)Cn2nnc3ccccc3c2=O)c1C`, the “hERG current change (%, negative = inhibition) at 10uM” value was determined as -34.7%.

As for `COc1ccc(NC(=O)c2cccc(S(=O)(=O)N3CCCC3)c2)cc1OC`, the “hERG current change (%, negative = inhibition) at 10uM” value is -4.78%.

For `COc1ccccc1CNC(=O)c1ccc(-c2ccccc2Cl)o1`, the “hERG current change (%, negative = inhibition) at 10uM” value was 4.13%. With `OCC1CCCN(C(=S)NCCc2ccccc2)C1` (stereo not shown) the figure was 0.885%; with `CCN1CCN(c2ccc(NC(=O)COc3ccccc3Cl)cc2)CC1`, -40.7%.

Turning to `CC1(OC(=O)C2CCCC2)C(=O)C=C2C=C(c3ccsc3)N(Cc3ccco3)C=C2C1=O` (stereo not shown), the “hERG current change (%, negative = inhibition) at 10uM” value amounted to -23.2%. With `O=C(c1cc(COc2ccc(F)cc2Cl)on1)N1CCN(C2CCCC2)CC1` the figure was -61.4%; with `CC(=O)N1CCN(Cc2nc3cc(NC(=O)c4ccc(F)cc4)ccc3n2C)CC1`, -8.9%. With `c1ccc2c(N3CCOCC3)nc(-c3ccncc3)nc2c1` the figure was -31.3%. With `Cn1cc(/C=C(\NC(=O)c2ccccc2)C(=O)NCCCN2CCOCC2)c2ccccc21` the figure was 3.43%.

As for `COc1cccc(CC2(CO)CCN(Cc3cnc(N4CCOCC4)s3)CC2)c1`, the “hERG current change (%, negative = inhibition) at 10uM” value is on record as -54.7%. Then `Cc1ccc(NC(=O)CN(C)C(=O)COC(=O)COc2ccc(C#N)cc2)cc1`, with -24.2%. Then `O=C(NCCc1c[nH]c2ccccc12)/C(=C/c1cccnc1)NC(=O)c1ccccc1`, with -14.3%; and `COc1ccc(OCC(=O)N/N=C(\C)CC(=O)Nc2cccc([N+](=O)[O-])c2)cc1`, with -53.8%. In the case of `Cc1ccc(S(=O)(=O)N(C)c2ccc(OCC(=O)NCc3ccco3)cc2)cc1`, the “hERG current change (%, negative = inhibition) at 10uM” value is -44.8%.

In the case of `COc1cccc(SCc2noc(C(=O)NCCCN3CCOCC3)c2C(=O)NCCCN2CCOCC2)c1`, the “hERG current change (%, negative = inhibition) at 10uM” value is recorded as -4.2%. With `c1ccc2c(c1)OCCOCCOCCO2` the figure was 10%; with `COc1ccccc1/C=C/CN1CCC(CO)(Cc2ccccc2)CC1`, -37.9%. With `O=C(O)c1cc(C2CC2)nn1-c1ccccc1` the figure was 17.5%; with `O=S(=O)(c1cccc(F)c1)N1CCN(Cc2ccc3c(c2)OCO3)CC1`, -35.8%; with `CCN(c1cccc(C)c1)S(=O)(=O)c1cnc[nH]1`, 9.23%. With `Cc1ccc(NC(=S)NC2CCCC2)cc1` the figure was 4.64%; with `C=CCNC(=O)C(C(=O)OCC)C1CCCCC1` (stereo not shown), -53.3%.

As to `CC(=O)c1sc(NC(=O)CS(=O)(=O)c2ccccc2)nc1C`, the “hERG current change (%, negative = inhibition) at 10uM” value came to -25.3%. Then `COc1ccccc1CNc1nc2nc(C)c(Cl)c(=O)n2[nH]1`, with -2.39%; and `Cc1cc(-c2nnc(CCC(=O)NCc3ccc(OC(F)(F)F)cc3)o2)no1`, with 3.05%.

With `O=C(CN1CCN(S(=O)(=O)c2ccc(Br)cc2)CC1)N/N=C/c1ccccc1C(=O)O`, the “hERG current change (%, negative = inhibition) at 10uM” value came to 14.2%. With `CCCCCCSc1ccc([C@@H]2[C@H]3C(=O)N(CC)C(=O)[C@H]3[C@]3(C(=O)OC)CCCN23)cc1.O=C(O)C(F)(F)F` the figure was -7.59%.

For the molecule `O=C(Nc1ccccc1Br)C(=O)N1CCCC1`, the “hERG current change (%, negative = inhibition) at 10uM” value is given as 3.44%. With `CC(CCN1CCC(n2nccc2NC(=O)c2ccccc2Cl)CC1)c1ccccc1` (stereo not shown) the figure was -82.7%. Then `COc1ccc(C(CNC(=O)c2cccc(NC(=O)c3cccs3)c2)N2CCCC2)cc1` (stereo not shown), with -58.8%; and `CC(C)Oc1cccc(C(=O)C2CCCN(C3CCOCC3)C2)c1` (stereo not shown), with -10.5%; and `O=C(CN(c1ccccc1)S(=O)(=O)c1ccccc1)N1CCN(Cc2ccc3c(c2)OCO3)CC1`, with -33.4%.

On to `CC1(C)CC(=O)C=C(Nc2ccccc2O)C1`, for which the “hERG current change (%, negative = inhibition) at 10uM” value is 15.7%. `O=C(CN(Cc1ccco1)C(=O)c1ccc(N2CCCC2=O)cc1)Nc1ccccc1C(F)(F)F`: the “hERG current change (%, negative = inhibition) at 10uM” value was -46.3%. With `CCCN1C(=O)c2cc(C(=O)Nc3ccccc3CC)ccc2C1O` (stereo not shown) the figure was 2.3%. Then `CCCCn1c(CCNC(=O)c2cccs2)nc2ccccc21`, with -33.2%; and `O=c1c2cc([N+](=O)[O-])ccc2nc(CN2CCN(c3ccccn3)CC2)n1-c1ccccc1F`, with -28.3%. For the molecule `CC1(C)N=C(/C=N/O)CN1O`, the “hERG current change (%, negative = inhibition) at 10uM” value was determined as 11.7%. With `CCCCCCSc1cc(C)nc2ncnn12` the figure was -42.9%; with `CCCCCOc1ccc(/C(C)=N/NC2=NCCN2)cc1`, -39.8%. Then `COc1ccc(C(CCN2CCCC(C)C2)c2c(OC)cc(OC)c3c(C)cc(=O)oc23)cc1` (stereo not shown), with -74.3%. Then `COc1ccc([N+](=O)[O-])cc1NC(=O)c1cccs1`, with 4.41%; and `CCOc1ccc(CCNC(=O)COC(=O)Cc2ccc(F)cc2)cc1OCC`, with -26.6%.

On to `O=C(c1ccco1)N1CCN(Cc2ccc(Cl)cc2)CC1`, for which the “hERG current change (%, negative = inhibition) at 10uM” value was -14%. Consider `COc1cccc(-c2ccc(NC(=O)C3CCCN(Cc4cnn(C)c4C)C3)cc2)c1` (stereo not shown), for which the “hERG current change (%, negative = inhibition) at 10uM” value was found to be 0.939%. With `Cc1ccc(N2CC(C(=O)NCc3n[nH]c(=O)c4ccccc34)CC2=O)cc1C` (stereo not shown) the figure was -13.5%; with `O=C(Nc1ccc(N2CCCC2)cc1)c1ccc2ccccc2c1`, 0.743%; with `CCOC(=O)C1(CC2CC2)CCN(Cc2cc(Cl)c(O)c(OC)c2)CC1`, -57.1%. For the molecule `COc1ccccc1-n1cnc2cc(NS(=O)(=O)c3ccccc3)ccc21`, the “hERG current change (%, negative = inhibition) at 10uM” value is listed as -57.5%. With `OC(CNC1CCCCC1)C(F)(F)F` (stereo not shown) the figure was -2.73%; with `Cc1cccc(-n2ncc3c2CCCC3NC(=O)Cc2c(C)noc2C)c1C` (stereo not shown), 15.9%.
